# Where “and” joins values, the source holds several entries; their conditions need not be identical. Equal entries are not always repeated. Calls of active or inactive are those of the source.
# Columns and labels:
# Albumin (Bos taurus) = Albumin (Bos taurus) (UniProt P02769); experiment: bovine serum albumin binders on microarray, profiling panel, artefact control for SMM control protein annotation, biochemical, small-molecule microarray, Alexa647 label, 635/667 nm fluorescence (AID 1118); conditions: BSA-A647 binding, fluorescence 635 nm, higher = more signal;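 also: score merges 667 nm emission intensity and signal-to-noise per printed compound spot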
# Albumin (Bos taurus), sequence (P02769 whole entry, looked up): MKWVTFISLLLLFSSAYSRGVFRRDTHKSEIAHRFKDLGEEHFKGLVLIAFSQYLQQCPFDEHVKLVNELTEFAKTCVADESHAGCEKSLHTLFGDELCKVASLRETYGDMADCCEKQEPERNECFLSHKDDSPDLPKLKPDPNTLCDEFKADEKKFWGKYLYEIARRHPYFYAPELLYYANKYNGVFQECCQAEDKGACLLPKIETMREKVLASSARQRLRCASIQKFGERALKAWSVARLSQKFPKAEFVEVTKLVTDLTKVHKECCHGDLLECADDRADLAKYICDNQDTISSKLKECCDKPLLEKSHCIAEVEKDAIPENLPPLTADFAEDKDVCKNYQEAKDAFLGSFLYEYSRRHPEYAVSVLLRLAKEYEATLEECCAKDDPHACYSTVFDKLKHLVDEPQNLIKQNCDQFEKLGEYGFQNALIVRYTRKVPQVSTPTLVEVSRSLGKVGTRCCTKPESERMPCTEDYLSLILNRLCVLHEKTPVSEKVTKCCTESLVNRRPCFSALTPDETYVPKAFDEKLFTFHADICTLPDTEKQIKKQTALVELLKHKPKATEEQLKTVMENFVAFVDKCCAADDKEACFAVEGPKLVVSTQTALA
# [1] = small-molecule microarray binders of probe aXIP, primary screen, biochemical, NeuroSMM set, 635/667 nm fluorescence (AID 1119); conditions: higher = more signal, called active from +8 up or from −8 down;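 also: probe is the protein aXip251-270 applied at 1 µg/mL to compound-printed slides; binding of probe to printed compounds measured as 667 nm fluorescence plus signal to noise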
# [2] = small-molecule binders of probe aNOTCH3, primary screen, biochemical, small-molecule microarray, 635/667 nm fluorescence (AID 1120); conditions: higher = more signal;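 also: probe is a biotin-tagged antibody raised against NOTCH3 rather than NOTCH3 protein; score merges spot fluorescence near 667 nm with spot signal to noise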
# [3] = small-molecule binders of probe aNOTCH2, primary screen, biochemical, small-molecule microarray, 635/667 nm fluorescence (AID 1121); conditions: higher = more signal;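 also: score merges feature fluorescence read at 667 nm with its signal to noise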
# [4] = molecular target: Carbonic anhydrase 2 (Homo sapiens) (UniProt P00918); experiment: CAII small-molecule binders, profiling panel, biochemical, small-molecule microarray, Alexa647-labelled CAII (AID 1122); conditions: CAII-A647 binding fluorescence, higher = more signal
# [5] = COS7 lysate on small-molecule microarray, probe aHis, 635 nm (AID 1123); conditions: COS7 cell lysate, fluorescence, higher = more signal;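 also: z-score combines 667nm fluorescence intensity with signal-to-noise per printed compound spot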
# [6] = compound binding in COS7 lysate, probe aLAP1, primary screen, cell lysate, small-molecule microarray (AID 1124); conditions: probe aLAP1, fluorescence, higher = more signal;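 also: lysate comes from COS7 cells expressing LAP1 and is applied at 0.3 µg/mL; score merges spot fluorescence near 667 nm with signal-to-noise over triplicate slides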
# Sam68 (KHDRBS1) = experiment: Sam68 small-molecule binders, primary screen, biochemical, small-molecule microarray, 635 nm fluorescence (AID 1125); conditions: small-molecule microarray binding, higher = more signal;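 also: score merges 667 nm channel intensity with signal to noise over triplicate slides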
# [7] = test system: Chordin-like protein 2 (CHRDL2); experiment: CHRDL2 small-molecule binders, primary screen, biochemical, small-molecule microarray, 635 nm fluorescence (AID 1126); conditions: small-molecule microarray binding, fluorescence 635 nm; higher = more signal;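 also: printed compound slides probed with Chrdl2 protein at 4 µg/mL for 1 h at 4 C; score merges 667 nm emission intensity with signal to noise over three replicate slides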
# [8] = molecular target: Concanavalin-A (Canavalia ensiformis) (UniProt P02866); experiment: ConA small-molecule binders, primary screen, artefact control for SMM control protein annotation, biochemical, small-molecule microarray, Alexa647 label, 635 nm (AID 1127); conditions: ConA-A647 binding fluorescence, higher = more signal;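 also: z combines 667 nm emission intensity with signal-to-noise across three replicate slides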
# Concanavalin-A (Canavalia ensiformis), sequence (P02866 whole entry, looked up): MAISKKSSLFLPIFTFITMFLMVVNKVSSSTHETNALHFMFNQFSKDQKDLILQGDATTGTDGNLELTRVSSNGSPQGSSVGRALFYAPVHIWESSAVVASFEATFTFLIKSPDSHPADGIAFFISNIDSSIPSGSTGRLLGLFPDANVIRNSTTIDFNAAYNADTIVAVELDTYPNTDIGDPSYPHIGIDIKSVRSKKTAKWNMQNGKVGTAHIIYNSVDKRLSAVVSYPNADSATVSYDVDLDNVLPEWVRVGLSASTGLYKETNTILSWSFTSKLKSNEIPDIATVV
SMILES,composite z-score (Albumin (Bos taurus)),composite Z-score [1],composite z-score [2],composite z-score [3],composite z-score [4],composite z-score [5],composite z-score [6],composite z-score (Sam68 (KHDRBS1)),composite z-score [7],composite z-score [8]
C=C[C@@H](OC)[C@H](O)c1ccc(OCCO)cc1,-0.128 and 0.397,-0.158 (inactive) and -0.292 (inactive),-0.323 and -0.465,-0.227 and -0.142,0.831 and 0.847,-0.236 and -0.474,1.48 and -0.402,-0.352 and -1.38,-0.866 and -1.44,-1.26 and -1.04
CC(CO)N1C(=O)[C@@H]2C3C(=O)OCCC=C[C@H]3OC23C=CCN(CCN2CCOCC2)C(=O)[C@@H]13 (stereo not given in full),0.417 and -0.264,0.102 (inactive) and -0.135 (inactive),-0.225 and 0.604,-0.113 and -0.147,0.819 and 0.787,-0.144 and 2.41,-0.657 and 0.721,-0.495 and 1.14,-0.184 and -0.565,0.116 and 0.686
Cc1ccc(S(=O)(=O)N[C@H]2COC(=O)[C@@H](Cc3ccccc3)NC(=O)[C@@H](C)COC(=O)CC=C[C@@H]2C)cc1,-0.92 and -0.489,0.103 (inactive) and 0.304 (inactive),-0.279 and -0.132,-0.162 and -0.185,-0.363 and 0.129,-0.902 and 0.614,-0.221 and -0.16,-0.309 and 0.663,0.748 and 0.691,0.117 and 0.0745
C[C@@H]1CC[C@H]2C(=O)O[C@H](CN=[N+]=[N-])CN2[C@H]1c1ccc(Br)cc1,-0.507 and 0.491,0.142 (inactive) and 0.753 (inactive),-0.125 and -0.197,-0.245 and -0.0569,-0.188 and -0.223,-0.0295 and -0.382,0.268 and -0.329,-0.167 and 0.113,0.735 and 0.382,-0.726 and 0.0516
COC(=O)[C@@]1(Cc2ccccc2)[C@H]2c3cc(C(=O)N(C)C)n(Cc4ccc(C)c(F)c4F)c3C[C@H]2CN1C(=O)c1ccccc1,0.821 and 0.859,0.392 (inactive) and -0.26 (inactive),0.141 and 1.27,0.106 and -0.0977,0.72 and 0.653,2.51 and 2.94,0.289 and 0.612,0.998 and 1.34,-1.32 and -0.528,0.201 and 1.18
C=CCN(CCCCC)C(=O)C1N(C(C)(C)CO)C(=O)C2C(C(=O)O)C3C=CC21O3 (stereo not given),-0.544 and -0.85,0.159 (inactive) and -0.421 (inactive),-0.484 and -0.372,-0.112 and -0.0984,0.196 and 0.327,-1.14 and -0.703,-0.385 and 0.137,-1.11 and -1.2,-1.84 and -2.83,-1.83 and -1.31
C=CCN(C(=O)C(c1cccs1)N(C(=O)/C=C\C(=O)O)c1c(Cl)cccc1CO)c1ccc(OC)cc1 (stereo not given),-0.464 and -0.473,-0.244 (inactive) and 0.222 (inactive),-0.374 and -0.246,-0.179 and -0.127,0.819 and 0.837,1.8 and 0.329,0.78 and 0.281,-0.818 and -0.2,-4.02 and -0.896,-0.772 and -1.14
COC(=O)CC=C[C@@H](C)[C@@H](CO)NS(=O)(=O)c1ccc(C)cc1,0.0833 and -0.252,0.105 (inactive) and 0.309 (inactive),-0.0391 and 0.111,-0.0703 and -0.14,-0.121 and 0.0581,-0.114 and 0.0271,-0.144 and -0.481,-0.182 and 0.567,0.696 and 1.03,-0.213 and -0.52
COC(=O)[C@H](C)NC(=O)CCC1CC(OC(=O)NCCc2ccc(F)cc2)CC2(CCCC(COC(=O)NCCCN3CCCC3=O)O2)O1 (stereo not given in full),0.171,2.06 (inactive),0.0159,0.666,0.194,0.275,0.0736,1.3,0.407,1.07
C=CCN(C(=O)C1N(c2c(Cl)cccc2CO)C(=O)C2C(C(=O)O)C3C=CC21O3)C(C)(C)C (stereo not given),0.393 and -0.872,0.0388 (inactive) and -0.166 (inactive),-0.479 and -0.47,-0.253 and -0.185,0.791 and -0.713,-0.556 and -0.856,-0.0145 and -0.779,-1.2 and -2.06,-2.06 and -2.92,-1.09 and -0.331
CCOC(=O)NN=C1C[C@@H](O)[C@@H](O)[C@@H]2[C@@H]3C(=O)N(Cc4ccc5c(c4)OCO5)C(=O)[C@@H]3CC[C@@H]12,0.397,0.221 (inactive),-0.141,-0.0349,-0.158,0.257,-0.377,0.789,0.171,0.837
CO[C@@H]1COC(=O)CC=C[C@H](C)COC(=O)[C@H](C)NC(=O)CC=C[C@H]1C,-1.02,0.332 (inactive),-0.1,-0.164,-0.427,-0.448,-0.235,0.548,1.06,0.161
CC(C)C(=O)N[C@@H]1CCCN1C(=O)C=Cc1ccccc1,-0.0317,1.05 (inactive),0.0271,-0.14,-0.0483,0.251,-0.086,0.806,0.933,0.315
CCN1C(=O)[C@H]2[C@H]3[C@H](O)[C@H](O)CC(=NOC)[C@@H]3CC[C@H]2C1=O,-0.311,-0.791 (inactive),0.0297,-0.0681,-0.317,-0.417,-0.375,-0.478,0.508,-0.0569
C=CCN(CCCC)C(=O)C(c1cccs1)N(C(=O)/C=C\C(=O)O)c1ccc(CCO)cc1 (stereo not given),-1.02 and -2.4,0.127 (inactive) and -0.0505 (inactive),-0.437 and -0.449,-0.171 and -0.202,0.864 and 0.861,0.0769 and -0.501,0.132 and -0.426,-0.798 and -1.53,-1.26 and -4.41,-1.83 and -1.63

# From PubChem BioAssay
